For 14 molecules, Potency and outcome results are on record in PubChem BioAssay (Tox21).

Assay [1] in a line: qHTS assay for small molecule agonists of the p53 signaling pathway (AID 651631; calls by dose curve; further: nearly all actives have a fitted effect of over 15% in size; further: potency means the concentration at half of the fitted maximal effect). In short, it runs like this: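 Fluorescence intensity from cleaved LiveBLAzer B/G substrate (2 h, room temperature) served as the signal. Beforehand, HCT-116 reporter cells bearing p53 response elements were treated 16 h at 37 °C with DMSO-dissolved compounds.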
(In qHTS, concentration-response curves come from the screen itself.)

A short description of assay [2]: qHTS assay for small molecule agonists of the p53 signaling pathway - cell viability (AID 651633; calls by dose curve;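 further: p53RE-bla HCT reporter cells with a stable beta-lactamase p53 reporter; series mostly up to about 83 µM; nearly all actives have a fitted effect of over 30% in size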). The method, boiled down:
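p53RE-bla cells were treated with compound for 16 hours at 37 C. Cytotoxicity was then measured as CellTiter-Glo luminescence after 30 min at room temperature.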

The nature of assay [3]: qHTS assay for small molecule disruptors of the mitochondrial membrane potential - cell viability (AID 720634; calls by dose curve; further: nearly all actives have a fitted effect of over 20% in size; further: potency means the concentration at half of the fitted maximal effect). In short, it runs like this: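 Human hepatoma HepG2 cells were treated for 1 hr with test chemicals, then given m-MPI dye and CellTiter-Glo. Cell viability reflects luminescence proportional to cellular ATP.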
The nature of assay [4]: qHTS assay to test for compound auto fluorescence at 590 nm (red) in HepG2 cells (AID 720674). In short, it runs like this:
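Fluorescence at 590 nm emission following 540 nm excitation was recorded from HepG2 wells one hour after compound transfer, with DMSO-only wells as vehicle and Rose Bengal sodium equivalency as the scale.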

The nature of assay [5]: qHTS assay to test for compound auto fluorescence at 535 nm (green) in HepG2 cells (AID 720675).
A short description of assay [6]: qHTS assay to test for compound auto fluorescence at 460 nm (blue) in HEK293 cells (AID 720678). The method, boiled down:
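Measured: blue fluorescence (Ex 405/Em 460 nm) of compound-treated HEK293 cells, incubated overnight at 37C with 5% CO2 and scaled to triamterene equivalents.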

A short description of assay [7]: qHTS assay to test for compound auto fluorescence at 590 nm (red) in HEK293 cells (AID 720679). The method, boiled down:
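Using HEK293 cells at 2,000 per well, the screen added 23 nL of each compound after cell attachment and incubated overnight (37C, 5% CO2). The plate reader then captured red-label fluorescence, Ex/Em 540/590nm.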

Assay [8] in a line: qHTS assay to test for compound auto fluorescence at 535 nm (green) in HEK293 cells (AID 720680).
A short description of assay [9]: qHTS assay to test for compound auto fluorescence at 460 nm (blue) in HEK293 cell free culture (AID 720681). In short, it runs like this:
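Compounds were added to cell-free DMEM with 10% FBS and fluorescence read directly. The blue channel used 405 nm excitation and 460 nm emission, with triamterene as the reference fluorophore.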

Assay [10] in a line: qHTS assay to test for compound auto fluorescence at 535 nm (green) in HEK293 cell free culture (AID 720682). In short, it runs like this:
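Intrinsic compound fluorescence is measured in culture medium containing 10% FBS, with excitation at 485 nm and detection at 535 nm, referenced to fluorescein.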

The nature of assay [11]: qHTS assay to test for compound auto fluorescence at 590 nm (red) in HEK293 cell free culture (AID 720683). The method, boiled down: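 Cell-free wells of DMEM with 10% FBS received compound, and intrinsic fluorescence was read at excitation/emission 540/590 nm. Values expressed as equivalence to Rose Bengal sodium.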
A short description of assay [12]: qHTS assay to test for compound auto fluorescence at 590 nm (red) in HepG2 cell free culture (AID 720684). In short, it runs like this: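 Compound was pinned into wells holding MEM with 10% FBS and no cells, and red fluorescence was read at Ex/Em 540/590 nm. Signal is expressed as auto fluorescence equivalency relative to Rose Bengal sodium.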
A short description of assay [13]: qHTS assay to test for compound auto fluorescence at 460 nm (blue) in HepG2 cell free culture (AID 720685). In short, it runs like this: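 Compound (23 nL) or DMSO pinned into cell-free MEM with 10% FBS; blue fluorescence read at 405/460 nm excitation/emission, expressed as auto-fluorescence equivalency to triamterene.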
Assay [14] can be described thus: qHTS assay to test for compound auto fluorescence at 535 nm (green) in HepG2 cell free culture (AID 720686).
Assay [15] in a line: qHTS assay to test for compound auto fluorescence at 460 nm (blue) in HepG2 cells (AID 720687). The method, boiled down: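 HepG2 cells in MEM with 10% FBS, attached overnight at 37 C, were exposed to compound or DMSO for 1 hr at 37 C, 5% CO2. Blue fluorescence was read at 405/460 nm, with triamterene as reference fluorophore.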
Assay [16] has as its target Glucocorticoid receptor (Homo sapiens) (UniProt P04150). In words: qHTS assay to identify small molecule agonists of the glucocorticoid receptor (GR) signaling pathway (AID 720691; active means well fitted activation curve with a large enough effect in the signal ratio in the repeat runs, not every such curve was filed as active; the % refers to the signal ratio). In short, it runs like this:
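Beta-lactamase reporter activity, read as fluorescence intensity, was measured in GR-bla HeLa cells exposed to compounds for 18 h at 37 C and then loaded with LiveBLAzer B/G FRET substrate for 2 h at room temperature.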

For assay [17] the target is unchanged. Kind of assay: qHTS assay to identify small molecule antagonists of the glucocorticoid receptor (GR) signaling pathway (AID 720692; active means well fitted inhibition curve with a large enough effect in the signal ratio in the repeat runs, not every such curve was filed as active; the % refers to the signal ratio; further: potency means the concentration at half of the fitted maximal effect). The method, boiled down:
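Fluorescence from cleaved LiveBLAzer B/G FRET substrate reports GRE-driven beta-lactamase in HeLa cells; compounds are tested against 5 nM dexamethasone (final) over 18 h at 37 C, substrate incubation 2 h at room temperature.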

Assay [18] can be described thus: qHTS assay for small molecules that induce genotoxicity in human embryonic kidney cells expressing luciferase-tagged ATAD5 - cell viability (AID 651634; calls by dose curve; further: nearly all actives have a fitted effect of over 25% in size; further: potency means the concentration at half of the fitted maximal effect). In short, it runs like this: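 Live-cell protease activity (CellTiter-Fluor, fluorescence) indicates viability. HEK293T cells with luciferase-tagged ATAD5; 15.5 hr compound treatment at 37C.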
A short description of assay [19]: qHTS assay for small molecules that induce genotoxicity in human embryonic kidney cells expressing luciferase-tagged ATAD5 (AID 651632). Further: nearly all actives have a fitted effect of over 15% in size. Further: potency means the concentration at half of the fitted maximal effect. In short, it runs like this: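 Genotoxicity read-out via ATAD5-luciferase: HEK293T cells, 16 hr compound incubation at 37C, Amplite detection.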
Assay [20] in a line: qHTS assay for small molecule disruptors of the mitochondrial membrane potential (AID 720635). Further: potency means the concentration at half of the fitted maximal effect. The method, boiled down: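 HepG2 cells exposed to compound 1 hr at 37C, then Mito-MPS dye 30 min. Ratio read of aggregate (540/590 nm) versus monomer (490/535 nm) fluorescence.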

Records with an inconclusive call do not appear. Activity calls are given as the source filed them. Unless noted, the call rests on the fitted dose curve; in most records, active means well fitted curve in the direction sought with a large enough effect in the repeat runs; inconclusive means weak or mixed curves; inactive means no such curve, though single readings can be large; an effect the other way counts as inactive or inconclusive.

Glucocorticoid receptor (Homo sapiens), sequence (P04150 whole entry, looked up): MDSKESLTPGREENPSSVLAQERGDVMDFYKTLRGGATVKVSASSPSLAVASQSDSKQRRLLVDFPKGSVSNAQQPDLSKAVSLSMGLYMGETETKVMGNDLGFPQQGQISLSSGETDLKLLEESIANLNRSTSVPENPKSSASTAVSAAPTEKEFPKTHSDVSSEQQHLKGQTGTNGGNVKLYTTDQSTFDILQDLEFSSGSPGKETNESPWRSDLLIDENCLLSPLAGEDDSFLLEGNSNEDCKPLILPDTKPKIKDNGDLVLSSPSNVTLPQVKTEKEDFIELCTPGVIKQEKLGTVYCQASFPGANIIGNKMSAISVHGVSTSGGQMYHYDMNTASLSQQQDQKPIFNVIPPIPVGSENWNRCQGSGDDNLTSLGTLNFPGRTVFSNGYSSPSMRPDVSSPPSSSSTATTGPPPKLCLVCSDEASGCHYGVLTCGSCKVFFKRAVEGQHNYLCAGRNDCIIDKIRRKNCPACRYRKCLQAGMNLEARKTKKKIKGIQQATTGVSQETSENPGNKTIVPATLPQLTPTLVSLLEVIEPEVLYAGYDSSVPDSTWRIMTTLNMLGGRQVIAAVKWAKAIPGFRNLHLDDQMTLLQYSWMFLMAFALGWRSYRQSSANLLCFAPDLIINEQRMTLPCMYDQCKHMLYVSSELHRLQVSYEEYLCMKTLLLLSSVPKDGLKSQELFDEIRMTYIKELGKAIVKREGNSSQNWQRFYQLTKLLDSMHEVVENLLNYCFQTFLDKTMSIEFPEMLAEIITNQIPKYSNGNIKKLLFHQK

For the molecule `[Cl][Sb]([Cl])[Cl]`, the Potency in [1] was 34.4 µM (active). Moreover, the Potency entry in [2], in assay [3], in assay [6], in [9], in [13] and in assay [15] was “inactive” in each case. In addition, the outcome in assay [4], in [5], in [7], in assay [8], in assay [10] and in assay [11] was inactive. The molecule was classed as inactive in [12] and in assay [14].

As to `CC(C)CCCCCCCOP(=O)(Oc1ccccc1)Oc1ccccc1`, the Potency result in assay [1], in assay [2], in assay [13], in assay [15], in [16] and in assay [17] was “inactive” throughout. Moreover, the outcome in [4], in assay [5], in [7], in assay [8], in assay [10] and in assay [11] was inactive. Moreover, the outcome in [12] and in assay [14] was inactive.

Consider `N#CNC#N`, for which the Potency result in [1], in [2], in [18], in assay [3], in assay [6] and in assay [13] was “inactive” in each case. Besides, the Potency result in [15], in assay [16] and in assay [17] was “inactive” in each case. Besides, the call in assay [4], in [5], in assay [7], in assay [8], in assay [10] and in assay [11] was inactive. In addition, the outcome in [12] and in assay [14] was inactive.

Take `O=[N+]([O-])c1ccc2ccc3cccc4ccc1c2c34`: the results for the Potency in [19] and in assay [20] were 48.5 µM (active) and 1.22 µM (active), respectively. In addition, the Potency result in assay [2], in assay [18], in [3], in assay [6], in assay [9] and in assay [13] was “inactive” throughout. In addition, the Potency result in assay [15] is “inactive”. In addition, the call in [4], in assay [5], in [7], in assay [8], in assay [11] and in [12] was inactive. Also, in assay [14], the outcome was inactive.

As to `BrC(Br)Br`, the Potency result in [1], in assay [2], in assay [3], in assay [6], in [9] and in [13] was “inactive” in each case. Further, the Potency result in [15] and in [16] was “inactive” each time. For the same molecule, the call in assay [4], in [5], in assay [7], in [8], in assay [10] and in assay [11] was inactive. Also, the molecule was called inactive in assay [12] and in assay [14].

As to `FC(F)(F)c1cccc(C2=CCN(CCc3ccc4ccccc4c3)CC2)c1`, the Potency entry in assay [1], in assay [19], in [18], in assay [3], in assay [6] and in assay [9] was “inactive” throughout. Further, the Potency result in assay [13], in assay [15], in [16] and in assay [17] was “inactive” each time. Also, the molecule was classed as inactive in [4], in assay [5], in assay [7], in assay [8], in assay [10] and in [11]. The call in assay [12] and in [14] was inactive.

Regarding `O=CC(Br)(Br)Br`, the Potency is 13.6 µM (active) in assay [1], 9.66 µM (active) in [19], 30.5 µM (active) in [18] and 30.5 µM (active) in [20]. The result in assay [4], in [5], in [7], in assay [8], in assay [10] and in assay [11] was inactive. In addition, the call in [12] and in assay [14] was inactive. The Potency result in assay [6], in [9] and in assay [15] was “inactive” throughout.

For the molecule `c1ccc2c(c1)[nH]c1cnccc12`, the Potency result in assay [19], in assay [2], in assay [18], in assay [3], in assay [20] and in assay [6] was “inactive” throughout. The Potency entry in assay [9] was “inactive”. In addition, the molecule was classed as inactive in assay [4], in assay [5], in assay [7], in [8], in assay [10] and in [11]. Besides, the call in assay [12] and in assay [14] was inactive.

With `CC(C)Oc1cccc(NC(=O)c2ccccc2C(F)(F)F)c1`, the Potency entry in [19], in [2], in assay [18], in assay [6], in [9] and in assay [13] was “inactive” each time. For the same molecule, the Potency result in assay [15] and in [16] was “inactive” each time. The results for the Potency in assay [3] and in [20] were 30.6 µM (active) and 17.2 µM (active), respectively. In addition, the result in assay [4], in assay [5], in assay [7], in [8], in [11] and in assay [12] was inactive. Moreover, the molecule was classed as inactive in [14].

On to `CC(C)[C@H](C(=O)O[C@H](C#N)c1cccc(Oc2ccccc2)c1)c1ccc(Cl)cc1`, for which the Potency result in assay [1], in assay [19], in [18], in assay [6], in [9] and in assay [15] was “inactive” throughout. Also, the Potency in assay [20] is 30.6 µM (active). Also, the outcome in assay [4], in assay [5], in assay [7], in [8], in [10] and in assay [11] was inactive. Besides, the molecule was classed as inactive in [12] and in assay [14].

As for `C1CCC2CCCCC2C1` (centres undefined), the Potency entry in assay [1], in assay [19], in assay [18], in [3], in assay [6] and in assay [9] was “inactive” throughout. Further, the Potency entry in assay [15] and in assay [16] was “inactive” in each case. In addition, the molecule was called inactive in assay [4], in assay [5], in assay [7], in assay [8], in [11] and in assay [12]. In assay [14], the molecule was called inactive.

For `CSCCCN=C=S`, the Potency in assay [1] and in assay [18] was 54.5 µM (active) in each case. In addition, the Potency entry in assay [3], in [6], in assay [9], in [13], in assay [15] and in assay [16] was “inactive” in each case. Moreover, the outcome in assay [4], in assay [5], in assay [7], in assay [8], in assay [10] and in assay [11] was inactive. The result in assay [12] and in [14] was inactive.

Consider `Cc1cc(C(C)(C)c2cc(C)c(O)c(C)c2)cc(C)c1O`, for which the Potency in [1] was 29.6 µM (active); in assay [3], 29.6 µM (active); in assay [20] it was 18.7 µM (active); in [17], 4.74 µM (active). Moreover, the Potency entry in assay [19], in [18], in assay [6], in assay [13] and in [15] was “inactive” each time. The result in assay [4], in assay [5], in assay [7], in assay [8], in [10] and in assay [11] was inactive. Further, the call in [12] and in assay [14] was inactive.

`CC(Cc1ccc(C(C)(C)C)cc1)CN1C[C@@H](C)O[C@@H](C)C1` (some centres undefined): the Potency entry in assay [19], in [2], in assay [18], in assay [3], in assay [6] and in assay [9] was “inactive” throughout. In addition, the Potency result in [13], in assay [15], in assay [16] and in [17] was “inactive” throughout. The Potency in assay [20] is 61.1 µM (active). The molecule was called inactive in assay [4], in [5], in assay [7], in assay [8], in assay [11] and in assay [12]. Moreover, in assay [14], the molecule was classed as inactive.
